# According to PubChem BioAssay (NCI):
# Values joined by “and” are separate entries in the source; they are usually repeats but may differ in a detail not shown here. Identical values can stand only once. About 83,000 compounds went through this panel and 20% of them were active in at least one assay; those are over-represented in the sample as a whole.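 Testing used 96-well plates and a 48-hour single-concentration exposure. Example: -40 means 40% of the starting cells died.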 Active and inactive are the calls of the source. How the source made its calls: active means growth percent below 10; inactive means the rest.
# Tests used:
# Experiment in all cases: NCI-60 one-dose screen, 48 h (100 = growth as untreated, 0 = no growth, -100 = all killed)
# Conditions in all cases: 10 µM unless noted
# HCT-15 colon = tested on: HCT-15 colon
# HT29 colon = tested on: HT29 colon
# SNB-75 CNS = tested on: SNB-75 CNS
# SNB-19 CNS = tested on: SNB-19 CNS
# U251 CNS = tested on: U251 CNS
# SK-MEL-5 melanoma = tested on: SK-MEL-5 melanoma
# UACC-62 melanoma = tested on: UACC-62 melanoma
# LOX IMVI melanoma = tested on: LOX IMVI melanoma
# SK-MEL-28 melanoma = tested on: SK-MEL-28 melanoma
# PC-3 prostate = tested on: PC-3 prostate
SMILES,growth (HCT-15 colon),growth (HT29 colon),growth (SNB-75 CNS),growth (SNB-19 CNS),growth (U251 CNS),growth (SK-MEL-5 melanoma),growth (UACC-62 melanoma),growth (LOX IMVI melanoma),growth (SK-MEL-28 melanoma),growth (PC-3 prostate)
Cc1cc[c-]cc1.Fc1c[c-]c(-c2ccccn2)c(F)c1.[Pt+2].c1ccc([PH+](c2ccccc2)c2ccccn2)cc1,74.1% (inactive),22.9% (inactive),22.7% (inactive),49.5% (inactive),27% (inactive),77.5% (inactive),64.5% (inactive),31.2% (inactive),39.4% (inactive),–
O=[N+]([O-])c1c(Cl)cc(Cl)c([N+](=O)[O-])c1Cl,85.9% (inactive),100% (inactive),–,113% (inactive),96.1% (inactive),101% (inactive),108% (inactive),33.6% (inactive),100% (inactive),83.2% (inactive)
C=CC[PH+](c1ccccc1)c1ccccc1.C=CC[PH+](c1ccccc1)c1ccccc1.[Pt+2].[S-]c1ncccn1.[S-]c1ncccn1,-29.3% (active),–,58.3% (inactive),74.9% (inactive),59.1% (inactive),66.6% (inactive),27.7% (inactive),-68.3% (active),-30.9% (active),38.8% (inactive)
CC1=C2[C@H]3OC(=O)[C@@H](C)[C@@H]3CC[C@@]2(C)C=CC1=O,95.3% (inactive),118% (inactive),88.3% (inactive),–,101% (inactive),112% (inactive),93% (inactive),99.1% (inactive),122% (inactive),50.5% (inactive)
Cc1ccc(C(=O)O[C@H](C(=O)O)[C@H](OC(=O)c2ccc(C)cc2)C(=O)O)cc1,101% (inactive),98% (inactive),103% (inactive),–,97.8% (inactive),105% (inactive),104% (inactive),97% (inactive),109% (inactive),101% (inactive)
CN1[C@@H](CC(=O)c2ccccc2)CCC[C@H]1CC(=O)c1ccccc1,97.1% (inactive),108% (inactive),90.6% (inactive),–,103% (inactive),102% (inactive),97.7% (inactive),93.8% (inactive),103% (inactive),93% (inactive)
CCN1C(=O)CC(=O)N(CC)C1=S,96.4% (inactive),92.1% (inactive),72.4% (inactive),–,105% (inactive),96.8% (inactive),95.5% (inactive),100% (inactive),105% (inactive),100% (inactive)
Cc1ccc(P(=O)(O)O)cc1,107% (inactive),109% (inactive),107% (inactive),–,101% (inactive),107% (inactive),98.6% (inactive),104% (inactive),112% (inactive),–
CC(=O)c1cccc(S(=O)(=O)F)c1,96.3% (inactive),104% (inactive),117% (inactive),–,100% (inactive),110% (inactive),103% (inactive),90.1% (inactive),120% (inactive),79% (inactive)
Nc1nc(=S)nc(N)[nH]1,101% (inactive),104% (inactive),–,97.2% (inactive),97% (inactive),103% (inactive),101% (inactive),–,100% (inactive),–
O=S1(=O)OCCO1,99% (inactive),107% (inactive),90.5% (inactive),–,105% (inactive),101% (inactive),87.4% (inactive),92.3% (inactive),100% (inactive),99.9% (inactive)
C[C@]12CC[C@H]3[C@@H](CC=C4c5nc(-c6ccc(Br)cc6)sc5CC[C@@]43C)[C@@H]1CC[C@@H]2O,89.1% (inactive),109% (inactive),78.4% (inactive),–,63.4% (inactive),97.1% (inactive),84.4% (inactive),90% (inactive),90.1% (inactive),101% (inactive)
Cc1cc(C(C)(C)C)ccc1O,109% (inactive),106% (inactive),102% (inactive),–,94.2% (inactive),–,109% (inactive),94.9% (inactive),110% (inactive),93.6% (inactive)
O=c1[nH]c(=O)n(Cl)c(=O)n1Cl,111% (inactive) and 108% (inactive),106% (inactive) and 112% (inactive),124% (inactive) and 105% (inactive),–,98.5% (inactive) and 113% (inactive),103% (inactive) and 93.7% (inactive),98.7% (inactive) and 101% (inactive),109% (inactive) and 105% (inactive),117% (inactive) and 122% (inactive),–
CCCN1C(=O)NC(=O)C(CC)(N2C(=O)c3c(F)c(F)c(F)c(F)c3C2=O)C1=O (stereo not drawn),-51.8% (active),–,-52.1% (active),-94.9% (active),-48% (active),-91.7% (active),-68.6% (active),-55.9% (active),-93.7% (active),-59.2% (active)
CC1(C)N(Nc2ccccc2)C(=O)C2CCCN21 (stereo not drawn),44.5% (inactive),65.7% (inactive),50.7% (inactive),–,85.2% (inactive),97.5% (inactive),21.7% (inactive),6.21% (active),79% (inactive),9.48% (active)
Cn1cc(-c2csc(-c3cn(CCCCN4CCOCC4)c4ccc(F)cc34)n2)c2cccnc21,61.7% (inactive),-64% (active),61.9% (inactive),–,67.3% (inactive),48.1% (inactive),22.8% (inactive),67.6% (inactive),-87.1% (active),49.3% (inactive)
Nc1ccc2c(c1)Cc1cc(N)ccc1-2,85.3% (inactive),98.8% (inactive),74% (inactive),–,94.9% (inactive),95.8% (inactive),96% (inactive),105% (inactive),92.6% (inactive),–
O=C(O)c1cc([N+](=O)[O-])cc([N+](=O)[O-])c1,109% (inactive),96.6% (inactive),86.8% (inactive),–,91.8% (inactive),98% (inactive),105% (inactive),97% (inactive),106% (inactive),84.6% (inactive)
N#CC(C#N)=Cc1cccc(F)c1,105% (inactive),104% (inactive),–,100% (inactive),103% (inactive),101% (inactive),98.2% (inactive),98.9% (inactive),111% (inactive),100% (inactive)
C[C@@H]1C/C=C\C(=O)O[C@H](/C=C/C#C/C=C/C(C)(C)[C@@H](O)c2cccc(O)c2Br)[C@@H](C)/C=C/[C@H](C)C[C@H](OC(N)=O)C1,2.46% (active),5.59% (active),32.7% (inactive),–,24.5% (inactive),-61.5% (active),-41.8% (active),-2.94% (active),35.5% (inactive),33.5% (inactive)
Cc1ccc(S(=O)(=O)n2cc([C@@]3(O)C[C@H](CSC#N)OC3=O)c3ccccc32)cc1,70% (inactive),54.3% (inactive),67.8% (inactive),–,40.9% (inactive),66.6% (inactive),76.3% (inactive),49.4% (inactive),96.2% (inactive),78.5% (inactive)
CC1(C)CN=C(NN=C(/C=C/c2ccc(C(F)(F)F)cc2)/C=C/c2ccc(C(F)(F)F)cc2)NC1,-72% (active),-83.2% (active),-88.6% (active),–,–,–,-83.8% (active),–,-90.9% (active),24.7% (inactive)
COC(=O)CCP(CCC(=O)OC)c1ccccc1,106% (inactive),–,89.5% (inactive),119% (inactive),99.3% (inactive),103% (inactive),97.9% (inactive),100% (inactive),103% (inactive),99.9% (inactive)
C/C(=N/OC(=O)N(C)C)c1ccc(Cl)c(Cl)c1,107% (inactive),–,116% (inactive),99.4% (inactive),105% (inactive),99.3% (inactive),97.8% (inactive),99.2% (inactive),105% (inactive),93.7% (inactive)
N#CC(C#N)=C(C#N)C#N,97.9% (inactive),–,87.7% (inactive),102% (inactive),99.8% (inactive),102% (inactive),101% (inactive),52.3% (inactive),105% (inactive),96.8% (inactive)
N[C@@H](CCC(=O)CCl)C(=O)O,93.7% [20 µM] (inactive),94.2% [20 µM] (inactive),66.9% [20 µM] (inactive),–,96.5% [20 µM] (inactive),101% [20 µM] (inactive),92.1% [20 µM] (inactive),96.7% [20 µM] (inactive),103% [20 µM] (inactive),100% [20 µM] (inactive)
O=C(Cc1ccccc1)c1ccccc1,102% (inactive),–,86.8% (inactive),109% (inactive),94.5% (inactive),99.6% (inactive),111% (inactive),106% (inactive),113% (inactive),98.2% (inactive)
